DT40 TDP1 CPT – DT40-hTDP1 cell growth loss with CPT; Potency, µM (highest dose often 46.2 µM), inactives show at the top dose activity change, negative = growth inhibition, hits mostly inhibitors; chicken DT40 Tdp1-/-;hTDP1 cells + 20 nM CPT, ATP luminescence, 48 h; AID 686979; 12% of 420,000 active; also: potency is read from the fitted curve at half-maximal effect; % is scaled to controls: 0 for no effect and ±100 for the full control effect; nearly all actives have a fitted effect of over 55% in size
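Chicken DT40 Tdp1-/- cells stably complemented with human TDP1 were seeded at 400 cells/well in medium containing 20 nM camptothecin, exposed to pin-transferred compounds, and grown at 37 °C for at least 48 hr. Viability was read as ATP luminescence.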
TGFb SMAD3 inh – TGF-b pathway inhibition | HepG2 CAGA-GFP TGF-b/SMAD3 reporter, GFP fluorescence, 18 h; TGF-beta stimulated, 500 pg/mL final | Potency, µM (titrated, usually from 46.1 µM), without a hit: at the top dose activity, negative = inhibition, usual class: inhibitors | 1.2% of 410,000 active | AID 588855; also: potency is read from the fitted curve at half-maximal effect; % is scaled to controls: 0 for no effect and ±100 for the full control effect; nearly all actives have a fitted effect of over 65% in size
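Inhibition of TGF-beta-driven CAGA-GFP reporter expression in HEPG2 cells is measured by cellular GFP fluorescence after 18 h stimulation with 500 pg/mL recombinant TGF-beta in 1% FBS medium at 37 degrees C.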
DT40 TDP1 no CPT – qHTS for Inhibitors of human tyrosyl-DNA phosphodiesterase 1 (TDP1): qHTS in cells in absence of CPT. DT40 Tdp1-/- hTDP1 cells, no CPT, ATP luminescence, 48 h. Potency, µM (doses to about 46.2 µM), without a hit: top-dose activity change, negative = growth inhibition, most hits filed as inhibitors. 15% of 420,000 active. AID 686978, 2013; also: potency is read from the fitted curve at half-maximal effect; % is scaled to controls: 0 for no effect and ±100 for the full control effect; nearly all actives have a fitted effect of over 55% in size
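DT40 Tdp1-/-;hTDP1 cells, no CPT (DMSO vehicle only), 400 cells/well; compounds pin-transferred; ≥48 hr, 37 °C; CellTiter-Glo 30 min RT dark, luminescence read.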
TDP1 inh – blocks human tyrosyl-DNA phosphodiesterase 1; 0.28% of 350,000 active; recombinant TDP1, AlphaScreen DNA substrate cleavage; Q9NUW8; Potency, µM (highest dose often 130 µM), for the others: at the highest dose activity change, negative = inhibition, actives largely listed as inhibitors; also: potency is read from the fitted curve at half-maximal effect; % is scaled to controls: 0 for no effect and ±100 for the full control effect; nearly all actives have a fitted effect of over 40% in size
Target sequence (Q9NUW8 whole entry, looked up): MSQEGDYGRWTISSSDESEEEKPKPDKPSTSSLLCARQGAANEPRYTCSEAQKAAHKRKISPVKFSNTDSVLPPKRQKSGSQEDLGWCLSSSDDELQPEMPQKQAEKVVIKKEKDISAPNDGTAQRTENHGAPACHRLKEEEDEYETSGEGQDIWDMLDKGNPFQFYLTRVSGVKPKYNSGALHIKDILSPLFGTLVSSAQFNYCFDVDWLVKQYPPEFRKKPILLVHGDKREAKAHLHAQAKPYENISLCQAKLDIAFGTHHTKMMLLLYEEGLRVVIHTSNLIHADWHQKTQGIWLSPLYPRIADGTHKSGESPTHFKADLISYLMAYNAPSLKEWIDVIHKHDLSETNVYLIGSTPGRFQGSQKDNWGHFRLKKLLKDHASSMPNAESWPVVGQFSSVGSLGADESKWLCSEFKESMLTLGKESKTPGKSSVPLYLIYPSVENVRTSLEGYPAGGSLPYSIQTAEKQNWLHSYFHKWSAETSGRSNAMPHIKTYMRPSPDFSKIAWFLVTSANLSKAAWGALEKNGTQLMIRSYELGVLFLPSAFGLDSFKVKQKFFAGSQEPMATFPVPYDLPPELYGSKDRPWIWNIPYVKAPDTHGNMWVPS
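Signal: AlphaScreen proximity between streptavidin donor and anti-FITC acceptor beads on intact substrate. Reaction: Tdp1 1 nM, substrate 15 nM final, 5 min RT after 15 min compound preincubation.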
IL-1B inflam inh – inflammasome signaling inhibition, IL-1 beta readout; THP-1 LPS/ATP IL-1B secretion, AlphaLISA, 16 h; stronger effect = lower value; activity change, % at 57.5 µM; 4.7% of 360,000 active; AID 743279; in the data active = activity change below about -50%; inconclusive = mostly about -30% to -49%; also: % is scaled to controls: 0 for no effect and ±100 for the full control effect
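THP-1 cells pretreated 1 hr with compounds (up to 57.5 uM final), then stimulated with LPS (250 ng/mL final) plus ATP (1.25 mM final); secreted IL-1B measured by AlphaLISA after 16 hr, decreased signal indicating inhibition.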
HepG2 viability – counter-screen for TGF-b inhibitors: cytotoxicity in HepG2 cells; Potency, µM (highest dose often 46.1 µM), for inactives: at the top dose activity change, negative = cytotoxicity, most hits filed as cytotoxic; 0.76% of 410,000 active; HepG2 CAGA-GFP viability, ATP luminescence, 18 h; also: potency is read from the fitted curve at half-maximal effect
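CellTiter-Glo luminescence gave cytotoxicity after 18 hours at 37 degrees C. The cells were HepG2 CAGA-GFP in 1% FBS DMEM, stimulated with 500 pg/mL TGF-beta after compound addition. %Activity was normalised to no-cell wells (complete cell-killing) and DMSO (no toxicity), and curves were fitted and classified.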
An asterisk follows results filed as active; ? = inconclusive; . = no result shown; ! = repeats disagree; [ ] = remark or other dose. This is a sample that favours compounds with a hit; in the whole collection about 18% have one here. Unless noted, calls follow the shape of the dose curve; as a rule, active = well fitted curve in the direction sought with a large enough effect; inconclusive = small, poorly fitted or top-dose-only effect, or another doubt; inactive = no such curve, though single readings can be large; an effect the other way counts as inactive or inconclusive.

SMILES	DT40 TDP1 CPT	TGFb SMAD3 inh	DT40 TDP1 no CPT	TDP1 inh	IL-1B inflam inh	HepG2 viability
Cc1cc(C=C2C(=O)NC(=O)NC2=O)c(C)n1-c1ccc2c(c1)OCO2	-17.7%	-2.2%	-3.2%	0.0%	0.1	-7.8%
COc1ccc2c(c1)/C(=C/c1cnc[nH]1)C(=O)N2	2.59µM*	?	1.16µM*	13.4%	-111.3*	-2.6%
O=C(COc1ccc(Br)cc1)N1CCN(Cc2ccc3c(c2)OCO3)CC1	?	0.0%	-12.8%	5.4%	-59.6*	-6.3%
CCCCC(CC)COP(=O)(OCC(CC)CCCC)OCC(CC)CCCC (stereo unspecified)	?	20.8%	?	-5.1%	-72.4*	-0.1%
Oc1cc(O)c2c(c1)OC(c1cc(O)c(O)c(O)c1)C(O)C2 (stereo unspecified)	3.26µM*	.	?	15.8µM*	.	.
O=c1ccc2cc(O[C@H]3OC(CO)C(O)C(O)C3O)c(O)cc2o1 (stereo partly specified)	-9.5%	.	4.4%	-9.6%[56.1 µM]	.	.
CC[C@H]1CN2CC[C@@H]1C[C@H]2[C@@H](O)c1ccnc2ccc(OC)cc12	.	.	.	6.5%[56.1 µM]	.	.
CC(=O)CCc1ccccc1	40.4%	0.9%	7.4%	5.9%	7.8	3.9%
CC1CC(O)[C@]2(O)[C@]13CC(=O)OC[C@@]2(C)[C@@](C)(O)C(=O)C3 (stereo partly specified)	5.0%	.	25.2%	11.7%[56.1 µM]	.	.
[O]=[Cd]	-4.4%	.	10.6%	4.2%	.	.
Cc1cc(/C=C2\C(=O)NC(=S)N(C)C2=O)c(C)n1C1CCCCC1	2.1%	-7.6%	-33.9%	0.6%	13.2	-47.4%
O=[N+]([O-])c1ccc(N2CCOCC2)c2cccnc12	-5.5%	-14.2%	?	6.0%	-10.6	-1.4%
CCn1c(N)c(C(=O)NC)sc1=S	18.4µM*	8.0%	16.4µM*	6.5%	-19.6	10.6%
CC(Cc1ccccc1Sc1ccccc1O)N(C)C (stereo unspecified)	?	37.8%	11.6µM*	-1.8%	-5.8	-19.9%
CN(C)c1ccc(P(=O)(OC2CCCCC2)C(Nc2ccccc2)c2cccnc2)cc1 (stereo unspecified)	?	-2.7%	20.6µM*	5.2%	-51.9*	-10.0%
O=C(O)c1nn(Cc2ccc(Cl)c(Cl)c2)c2ccccc12	3.5%	.	-3.0%	8.5%[56.1 µM]	.	.
O=C1C=C2c3ccccc3CC(C(=O)O)C2CC1 (stereo unspecified)	-1.5%	-1.4%	2.6%	.	22.5	6.3%
O=S(=O)(c1ccc(Cl)cc1)c1cc(Cl)c(Cl)cc1Cl	.	.	.	-9.5%	.	.
CC(C)(C)OC(=O)N1CC[C@H]1COc1cnc[c]([Sn]([CH3])([CH3])[CH3])c1	.	.	.	6.1%[21 µM]	.	.
C=C(C)[C@H]1C2C(=O)O[C@H]1[C@H]1OC(=O)[C@@]34O[C@@H]3C[C@]2(O)[C@@]14C	-1.6%	.	-0.9%	4.9%	.	.
COc1ccc(C(=O)c2c(C)n(CCN3CCOCC3)c3ccccc23)cc1	?	.	23.7µM*	4.7%	.	.
Cc1ccccc1-n1c(O)c(C=Nc2ccc(N(C)C)cc2)c(=O)[nH]c1=O	23.1µM*	-11.2%	18.4µM*	0.5%	-2.9	-25.8%
C[C@@H]1OC(=O)[C@H]2C[C@H]3CCCC[C@@H]3[C@@H](/C=C/[C@H]3CCC[C@H](C)N3C)[C@@H]12	-6.1%	.	?	0.0%	.	.
COC(=O)C1=C(C(=O)OC)C2OC1c1cc3ccccc3cc12	0.461µM*	?	0.731µM*	.	0.0	-77.3%
CC1Cc2cc(S(=O)(=O)N(Cc3ccccc3)C(C)C)ccc2N1C(=O)C1CCC1 (stereo unspecified)	?	-23.5%	20.6µM*	0.0%	.	-24.7%
SMILES	DT40 TDP1 CPT	TGFb SMAD3 inh	DT40 TDP1 no CPT	TDP1 inh	IL-1B inflam inh	HepG2 viability
CCn1c(=O)oc2cc(NC(=O)CCl)ccc21	11.6µM*	?	14.6µM*	3.0%	-99.8*	-54.4%
COP(=O)(OC)C(Nc1ccccn1)c1ccccc1 (stereo unspecified)	-2.5%	9.4%	-0.3%	-4.6%	13.4	12.2%
C[C@@]1(CO)[C@H](O)CC[C@@]2(C)[C@H]1CC[C@H]1C[C@@H]3C[C@@]12CC[C@]3(O)CO	0.104µM*	.	0.131µM*	3.6%	.	.
CC(C)COP(=O)(c1ccc(N(C)C)cc1)C(Nc1ccccc1)c1ccccc1 (stereo unspecified)	?	-5.9%	29.1µM*	8.1%	-2.8	-18.4%
COc1ccc(N2C(=O)/C(=C/c3ccc(C)o3)C(=O)NC2=S)c(OC)c1	20.6µM*	3.9%	?	.	8.6	5.7%
CC(C)(C)c1ccc(C(=O)Nc2ccc3nc(SCC(=O)N4CCCC4)sc3c2)cc1	8.2µM*	?	4.11µM*	1.6%	.	-21.1%
COc1ccc(CNCCc2c(C)[nH]c3ccc(OC(F)(F)F)cc23)c(OC)c1	4.61µM*	?	1.84µM*	.	-95.5*	-88.3%
O=C(Nc1ccc(Cl)cc1)N1CC2CC(C1)c1cccc(=O)n1C2 (stereo unspecified)	-2.6%	-4.3%	-25.1%	0.2%	-1.0	4.7%
Cc1cccc(Cn2c(=O)n(Cc3ccc(C(=O)NC4CCN(Cc5ccccc5)CC4)cc3)c(=O)c3ccccc32)c1	4.11µM*	?	3.26µM*	3.6%	.	-15.0%
O=C(NCC1=C(c2ccc3ccccc3c2)C[C@@H]2CC[C@H]1N2Cc1ccco1)c1ccc([N+](=O)[O-])cc1	?	?	16.4µM*	.	-71.4*	-40.1%
CN1CCN=C(c2ccccc2)c2cc(Cl)ccc21	-87.6%	.	-86.5%	.	.	.
Oc1ccc2c3c1O[C@H]1c4oc5ccccc5c4C[C@@]4(O)C(C2)N(CC2CC2)CCC314 (stereo partly specified)	.	.	.	8.0%[56.1 µM]	.	.
Cc1ccc([N+](=O)[O-])cc1C	.	.	.	16.6%	.	.
CC(C)(C)C(=O)N1Cc2cc(-c3cccc(F)c3)ccc2-n2nncc2C1	?	-11.8%	?	.	0.0	-14.1%
O=C(O)CCCc1ccc(N(CCCl)CCCl)cc1	0.461µM*	7.0%	0.651µM*	8.7%	-1.3	-0.6%
COC(=O)C1=C(c2ccc(Cl)c(C(F)(F)F)c2)C[C@@H]2CC[C@H]1N2C(=O)NCCOc1ccc(OC)cc1	?	?	?	-13.0%	-63.0*	-9.3%
O=C(CSC1c2ccccc2-c2ccccc21)N/N=C/c1ccccc1O	7.31µM*	?	6.51µM*	8.8%	49.7	-32.1%
